The campaign covered roughly 53,000 sequences. About 3,700 (7%) were called active. The entries come from a sample that favours actives as a whole. A number with no mark means an inactive call.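 How the source made its calls: active means gene knockdowns whose robust z-score for IL-1 alpha signal is at least 2 or at most -2, so actives lie on both sides; inactive means the rest.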

This test is described as follows: Components of the Cytosolic LPS Sensing Pathway: Gene Identification via Genome-wide siRNA Screen.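 Further: robust z of the log signal after scaling to non-targeting control siRNA wells of the plate.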 As to conditions: RAW264.7 macrophages, IL-1a HTRF, actives lie on both sides, screened at 100 nM (by protocol), cells primed 5 h with Pam3CSK4 first. Put shortly:
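Read-out: IL-1a HTRF on supernatant, divided by plate negative-control median ×100, log-transformed and converted to robust z-score. Cells were RAW264.7 given 100 nM siRNA, Pam3CSK4-primed 5 hours, then LipidA-transfected 24 hour.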
In the case of GGCGGUGAUGGAAUGAACATT against Plod2, the z-score was 0.706.

On to GGCUAUGCUGCCUACUACUTT against Bmp7, for which the z-score was -2.63 (active).

Regarding GGCUGAAAAACUCAAUUAUTT against Boll, the z-score is -0.813.

For GGAUGAAGGGACGAAUUCATT against Pcdha6, the z-score is 0.635.

For GCUAGGUAUACAGCCAAAGTT against Spryd4, the z-score is -0.699.

Consider GGCAACCAUAGACGAUGAATT against Rerg, for which the z-score was -2.38 (active).

With GCAAUGAGUAUUCAUGCAATT against Sec61a2, the z-score is -1.86.

For GGAUCCUGUUAAGAUUAUCTT against Phykpl, the z-score was -0.0411.

Regarding CCCUGUGAAAGUGUCAUAUTT against Pigq, the z-score was 1.28.

Take CCGAAGCCUUGAAAGCAGUTT against Shq1: the z-score was 0.302.

On to GGGACUUUGUAAACAGUUUTT against Eci2, for which the z-score is 1.61.

With GGCAGACAAGUUGUUAAAATT against Nusap1, the z-score is -0.913.

Take GGAAAUUGCUCAGGAGUUUTT against Anxa5: the z-score was -1.26.

GGGAAAGUUUCUGCAUUCUTT against Lce1d: the z-score was 2.07 (active).

With CCACAGUCUAUUCAAACUUTT against Ncapd3, the z-score is -1.12.

In the case of GGUGACUCUGAUUCUCAUATT against Slc22a13, the z-score was -0.176.

For GGCGAAUUAAUUAACCGCCTT against Abcb10, the z-score was 0.798.

Turning to GGAUUCUGAGUGUACGUUUTT against Zfp28, the z-score was 0.0227.

CGACUGAUAGAUGAGUAAATT against C130026L21Rik: the z-score was 0.424.

GGCUGUGAGAACGAUGCAATT against Fam151a: the z-score was -1.08.

Turning to GGUUUGGCAUCUAAAGAGCTT against Olfr1412, the z-score is -2.42 (active).

Turning to GCAGGUCCUGACCUAUGUGTT against Cyp27b1, the z-score is -0.556.

Consider GGAAGUGCUACUUUCUGGGTT against Tmem178, for which the z-score is 1.74.

With GCUACGUAAACGGAAGGCUTT against Abraxas1, the z-score is 0.272.

With CGAACCUGUUGACGGAUUCTT against Wnt1, the z-score is 0.563.

Regarding GGUAUAAGGAUUCUUUGAATT against Alg13, the z-score was -2.8 (active).

Turning to GGCUACAUGAGAAGCACAGTT against Disc1, the z-score was 1.64.

For the sequence GAUGAAGAAGAGCAGGCUCTT against Gm5168, the z-score was 1.18.

UCACUUGUACCAAAAAUGATT against Adcy1: the z-score is -1.43.

As to GGACAUAGAGAACAUCAUCTT against Cabp7, the z-score was 4.02 (active).

In the case of GGGCUAGAGGAAAACGAAATT against Crot, the z-score was 1.64.

Turning to GCAAAACAUUUCCUGUCUGTT against Zfp316, the z-score is -0.555.

On to GGAGAAAUAUGUAUGUACATT against Ece2, for which the z-score is 2.01 (active).

In the case of GGUCAAAUCACUGAGUUUUTT against 9530080O11Rik, the z-score is 1.74.

As for CCAAAUCCCAGAGUUAUUUTT against Htr2c, the z-score was 0.361.

For GGCCAUAUUUGUGACUGUGTT against Hao1, the z-score was -1.58.

Consider GUUACAAAACAUCGGUGGGTT against Vsig2, for which the z-score was 1.06.

On to GCGAACAACCACGUUUUUCTT against Ddx18, for which the z-score is 0.388.

As to GCUAAUGUGGAGGACUCACTT against Chml, the z-score is -0.574.

Turning to GGCCAUUGAUCAAGACAAGTT against Glyat, the z-score was 1.66.

As to GGCCGAGUACAAACGUGGATT against Atg9a, the z-score was 2.77 (active).

On to CCUGCUAUGUAAUAUAGAUTT against Eef2k, for which the z-score was 0.0542.

GGCGUGUAUCUAUACACACTT against Glp1r: the z-score is 3.1 (active).

On to GGCGAAUGUUUACGAGAACTT against Sh2d1b2, for which the z-score is 0.327.

On to CCAAAUAUCACACACCCGATT against Fam187a, for which the z-score was 0.798.

Take GGUCGAUUGAUAUACAAAATT against Gdf6: the z-score is 0.834.

As for GGUUGUGACUACACUAUGGTT against Zfp456, the z-score is -1.7.

Turning to GGAGGAGAUUGUCCAGAAATT against Ecm1, the z-score was 1.2.

CCCAGCUUUCAUCCUUUGUTT against Emc7: the z-score is 0.237.

In the case of GGAGAAGAAAAAGCGGUACTT against Plxnb2, the z-score is 2.71 (active).

For the sequence CGUUUGAAUAAUUCAGAGUTT against Armcx2, the z-score was -0.152.

GAUACAGACCUUGCUCUUCTT against Olfr714: the z-score is -0.421.

Consider GCAACAUCGUAUGUUAAUGTT against Slc9a4, for which the z-score was 0.0571.

On to GGAUGUAAAAUGCAGUUUATT against Tmsb4x, for which the z-score is 0.855.

As for GGGACAAUACAUUGAUAGCTT against Vmn1r206, the z-score is -0.625.

GCUCAUUAACGAGAAAGUGTT against Atxn7l2: the z-score is -0.991.

Turning to GGAGCAUUUUCCAGUUGAGTT against Mrps35, the z-score was 2.41 (active).

As to CCUUAGGAUUUGAACGCGUTT against Cutc, the z-score was -0.554.

With CCAAGUUCACAAUUGUUCUTT against Gimap8, the z-score was -0.263.

Consider “GCCUUGGUACACUAAACUCTT against Rhcg”, for which the z-score was -0.426.

As to GGCACUCCCUAAUGAACUCTT against Adck5, the z-score is 1.42.

With ACUCAGUCAUUAAAGAGUGTT against G430095P16Rik, the z-score was 0.447.

Regarding GUCUUAUACACGUGUGGACTT against Cklf, the z-score is -0.198.

As for AAUUCUGGACGAGGAGCAUTT against Abcc5, the z-score was 3.22 (active).

Turning to UGAAAAGAGCAAUGAAGAATT against Olfr177, the z-score is -0.36.

Consider GGCUCUAAGCUAAAUAAAGTT against Kbtbd4, for which the z-score is -0.249.

Take GGCUUUAAGAUCACACAAATT against Snrpa: the z-score is 2.09 (active).

For GUGGAAAUGUACUUCUCUGTT against Olfr257, the z-score was 0.435.

On to CCUUCAACCUUCGAGAUACTT against Kcnh2, for which the z-score is -0.417.

(Values after PubChem BioAssay AID1508600 (Functional Genomics Laboratory (NCATS/FGL), 2020).)
